Reference: PubChem BioAssay
Several values for one entry are separate records, joined by “and”; a condition that tells them apart may be missing. Equal values may be shown once. Activity calls are given as the source filed them.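 How the source made its calls, unless noted: active means normalized viability below 100% at a tested concentration; inactive means the rest.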

Legend:
[1] = Wnt pathway potentiators raising nuclear beta-catenin – imaging, WNT3A-conditioned medium, mouse C2C12, NPC library, primary screen (AID 1117326; in the data active means nuclear beta-catenin stimulation mostly above about 4.2%, no sharp cut-off; inactive means mostly below about 10%); conditions: stronger effect = higher value
[2] = growth inhibition of GSK3B-pretreated HCT116 cells – cell-based, CellTiter-Glo, 0.2 to 20 µM (AID 1117336;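 active means compounds lowering colon cancer cell viability after pretreatment blocking the GSK3B kinase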); conditions: HCT116 viability after GSK3B inhibitor, at 20 µM, stronger effect = higher value
[3] = HCT116 colon cancer cell growth inhibition, primary screen, CellTiter-Glo luminescence, NPC library (AID 1117342;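 active means compounds that lower survival of HCT116 colon cancer cells in the luminescence readout, no numeric limit stated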); conditions: at 20 µM (top of the series)
[4] = reduced SW480 viability measured with CellTiter-Glo, NPC library, primary (AID 1117343;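 active means compounds that lower viability of the colon cancer cells in the luminescence readout, with no numeric limit stated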); conditions: CellTiter-Glo luminescence; at 20 µM (top of the series) unless noted
[5] = NPC library primary testing for decreased DLD-1 cell viability via CellTiter-Glo (AID 1117346;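 active means compounds that lower survival of DLD-1 colon cancer cells in the luminescence readout, no cutoff given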); conditions: DLD-1 viability, CellTiter-Glo luminescence; at 20 µM (top of the series)
[6] = viability loss with induced miR-34 in A549 – imaging, A549 dox-inducible miR-34, nuclei and caspase counts, primary screen (AID 1347080;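 active means compounds whose cell count with miR-34 switched on is under 0.7 times the count with it off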); conditions: A549 miR-34 inducible, Hoechst nuclei count, 48 h
[7] = galactose survival enhancers in mitochondrial complex I cybrids – cell-based, galactose medium, ATP luminescence, primary screen (AID 1645843;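 active means z-score of at least 1.8 in each of two replicates, scored against plate mean and spread of sample wells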;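 further: positive z means more ATP and so rescue of galactose-driven cybrid death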); conditions: complex I mutant cybrid cells, 72 h, stronger effect = higher value
[8] = biological target: 6-phosphogluconate dehydrogenase, decarboxylating (Homo sapiens) (UniProt P52209); assay: inhibition of human phosphogluconate dehydrogenase – biochemical, recombinant enzyme, NADPH absorbance, primary screen (AID 1159550;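 active means at least 20% inhibition of 6-phosphogluconate dehydrogenase activity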); conditions: recombinant 6PGD, NADPH absorbance 341 nm; at 10 µM; stronger effect = higher value
[9] = modulation of C. elegans fzo-1 (AID 1259413; call rule not given here;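 further: fzo-1 mutant C. elegans worms in liquid wells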); conditions: C. elegans fzo-1 modulator screen, mean read-out; stronger effect = higher value
[10] = EMT-state selective cytotoxicity in co-culture – imaging, PC-3E GFP, TEM4-18 mCherry, primary screen (AID 1345086;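 active means compounds killing one labelled cell type while sparing the other, by normalised counts and ratio limits, not self-fluorescent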;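 on all read-outs here: cells exposed to compound for 72 h before imaging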;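 on red/green cell ratio (normalised): normalised mesenchymal count divided by normalised epithelial count so high means epithelial killing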); conditions: PC-3E GFP / TEM4-18 mCherry co-culture, imaging cell counts, at 1 µM; for red/green cell ratio (normalised): actives lie on both sides, counts scaled to control wells, 1 = unselective
[11] = blockers of cellular phospholipid synthesis – cell-based, LOPAC library, screen 4, primary screen (AID 1347384; call rule not given here); conditions: animal cells, phospholipid biosynthesis inhibition screen; at 10 µM
[12] = drug combination growth inhibition, ovarian cancer – cell-based, oncology-focused library, rucaparib conditional, profiling panel (AID 1508598); conditions: patient-derived ovarian cancer cells, CellTiter-Glo viability, 144 h, stronger effect = lower value
[13] = biological target: NAD(+) hydrolase SARM1 (Homo sapiens) (UniProt Q6SZW1); assay: blocking NAD cleavage by SARM1 SAM-TIR – cell lysate, NAD-Glo luminescence (AID 1508614;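 active means compound whose remaining NAD level is above about 45 nM, limit read from the data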); conditions: SAM-TIR HEK293T lysate NADase, at 1 µM, stronger effect = higher value
[14] = biological target: Mitogen-activated protein kinase 7 (Homo sapiens) (UniProt Q13164); assay: Gal4-ERK5 driven luciferase induction – cell-based, HTS, primary screen (AID 1508626;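 active means luciferase signal above three times the same-plate solvent-only control wells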;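 further: luciferase driven by Gal4-ERK5 fusion binding five Gal4 sites before minimal TATA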); conditions: HeLa Gal4-ERK5 transactivation, 18 h, at 5 µM, stronger effect = higher value
[15] = compounds altering viability of human ES cells (AID 493140; call rule not given here;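 further: cells exposed to compounds for four days before counting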); conditions: human embryonic stem cell survival screen; stronger effect = higher value
[16] = stimulators of insulin release from INS-1E, primary screen, cell-based, 5 mM glucose, NPC library (AID 1117329;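 active means compound raises insulin release from rat beta cells at 5 mM glucose, no numeric limit stated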); conditions: rat INS-1E insulin secretion, at 10 µM, stronger effect = higher value
[17] = inhibition of endothelial tube formation, primary screen, imaging, VEGF stimulated, CD31 staining, tube area, NPC library (AID 1117340;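 active means compound that reduces growth-factor-driven endothelial tube area in a mixed cell culture, no cutoff stated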); conditions: VEGF-stimulated ADSC/ECFC co-culture, at 10 µM, stronger effect = higher value
[18] = GLP1 release stimulators, primary, NCI-H716, NPC library (AID 1117341;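 active means compound raises GLP1 secretion from the human gut endocrine cells, with no numeric limit stated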); conditions: NCI-H716 cells, at 10 µM, stronger effect = higher value
[19] = MELAS cybrid and Rieske KO viability enhancers – cell-based, MELAS cybrids, Rieske KO mouse fibroblasts, CellTiter-Glo, primary screen (AID 1508586;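 active means mean z-score across replicates of 1.96 or higher in either the MELAS or the Rieske mutant cell line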;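 further: z relative to plate mean and SD of compound and empty wells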); conditions: low glucose
[20] = stronger effect = lower value, cell number ratio, induced over uninduced
[21] = measured here: relative caspase fold change +Dox/-Dox
[22] = measured here: total cells with miR-34 induction, stronger effect = lower value
[23] = measured here: total cells without miR-34 induction
[24] = measured here: epithelial PC-3E GFP cell survival
[25] = measured here: mesenchymal TEM4-18 mCherry cell survival
[26] = MELAS cybrid survival, CellTiter-Glo 48 h, stronger effect = higher value
[27] = Rieske KO mouse fibroblast survival, CellTiter-Glo 72 h

Chain of Mitogen-activated protein kinase 7 (Homo sapiens) (Q13164 whole entry, looked up, the tested form may be a part): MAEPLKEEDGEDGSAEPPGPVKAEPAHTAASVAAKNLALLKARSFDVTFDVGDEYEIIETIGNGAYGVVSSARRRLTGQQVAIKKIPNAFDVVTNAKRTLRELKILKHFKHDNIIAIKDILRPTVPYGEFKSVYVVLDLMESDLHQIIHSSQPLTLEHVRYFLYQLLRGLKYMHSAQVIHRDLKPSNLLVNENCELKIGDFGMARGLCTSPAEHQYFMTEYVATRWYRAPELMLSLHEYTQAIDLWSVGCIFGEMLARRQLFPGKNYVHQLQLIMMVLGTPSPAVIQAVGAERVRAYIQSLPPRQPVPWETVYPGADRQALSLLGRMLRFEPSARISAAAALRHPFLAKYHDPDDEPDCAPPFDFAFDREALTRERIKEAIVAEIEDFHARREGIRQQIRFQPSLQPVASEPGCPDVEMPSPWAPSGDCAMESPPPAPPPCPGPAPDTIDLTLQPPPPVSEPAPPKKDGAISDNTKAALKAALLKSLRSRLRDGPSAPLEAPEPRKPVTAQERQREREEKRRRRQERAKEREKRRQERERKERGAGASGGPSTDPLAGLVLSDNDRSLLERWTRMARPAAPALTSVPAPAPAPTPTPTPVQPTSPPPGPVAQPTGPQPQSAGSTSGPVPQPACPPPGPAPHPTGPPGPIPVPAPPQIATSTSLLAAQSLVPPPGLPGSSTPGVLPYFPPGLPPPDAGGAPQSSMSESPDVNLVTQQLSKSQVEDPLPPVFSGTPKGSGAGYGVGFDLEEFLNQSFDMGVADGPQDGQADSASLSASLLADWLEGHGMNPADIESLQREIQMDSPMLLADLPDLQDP
Chain of 6-phosphogluconate dehydrogenase, decarboxylating (Homo sapiens) (P52209 whole entry, looked up): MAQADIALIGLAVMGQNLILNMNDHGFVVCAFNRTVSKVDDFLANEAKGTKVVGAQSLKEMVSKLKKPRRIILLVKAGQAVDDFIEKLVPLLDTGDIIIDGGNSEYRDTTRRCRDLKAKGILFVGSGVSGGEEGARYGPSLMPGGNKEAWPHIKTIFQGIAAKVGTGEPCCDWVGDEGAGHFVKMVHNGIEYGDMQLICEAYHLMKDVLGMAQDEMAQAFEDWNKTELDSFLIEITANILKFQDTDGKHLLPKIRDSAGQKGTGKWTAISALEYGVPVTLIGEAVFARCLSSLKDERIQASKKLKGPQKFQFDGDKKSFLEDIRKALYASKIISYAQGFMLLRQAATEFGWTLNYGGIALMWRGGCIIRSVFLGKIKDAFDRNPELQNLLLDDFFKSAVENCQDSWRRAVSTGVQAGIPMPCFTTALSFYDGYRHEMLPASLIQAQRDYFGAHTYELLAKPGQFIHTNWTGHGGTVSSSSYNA
Chain of NAD(+) hydrolase SARM1 (Homo sapiens) (Q6SZW1 whole entry, looked up, the tested form may be a part): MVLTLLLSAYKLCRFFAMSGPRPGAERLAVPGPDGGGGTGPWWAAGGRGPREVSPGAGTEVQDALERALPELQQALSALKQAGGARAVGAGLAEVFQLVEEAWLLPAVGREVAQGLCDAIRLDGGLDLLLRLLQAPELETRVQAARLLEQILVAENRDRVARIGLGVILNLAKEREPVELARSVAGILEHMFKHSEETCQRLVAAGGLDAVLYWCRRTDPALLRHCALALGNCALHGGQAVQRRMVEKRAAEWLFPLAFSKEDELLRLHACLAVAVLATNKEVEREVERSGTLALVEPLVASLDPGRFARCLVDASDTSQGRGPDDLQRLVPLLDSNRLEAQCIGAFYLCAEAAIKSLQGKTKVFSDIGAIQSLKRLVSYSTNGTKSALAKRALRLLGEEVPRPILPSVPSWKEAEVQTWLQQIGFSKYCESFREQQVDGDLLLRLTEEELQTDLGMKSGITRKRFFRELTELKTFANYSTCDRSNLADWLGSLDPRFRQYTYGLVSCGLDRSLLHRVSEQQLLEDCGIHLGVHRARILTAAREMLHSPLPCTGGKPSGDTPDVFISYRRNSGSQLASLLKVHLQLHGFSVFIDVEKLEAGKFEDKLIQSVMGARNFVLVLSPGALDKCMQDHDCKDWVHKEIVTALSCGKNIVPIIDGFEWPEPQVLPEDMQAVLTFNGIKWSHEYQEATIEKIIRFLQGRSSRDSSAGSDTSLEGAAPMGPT

COCCOCC(OC)OC
10.8%: nuclear beta-catenin stimulation ([1]; stimulation, at 2 µM)
inactive: nuclear beta-catenin stimulation ([1]; at 10 µM) 1.2% | viability decrease [2] 0.6% | inhibition of viability [3] 12.5% | viability decrease (inhibition) [4] -8.8% | viability decrease (inhibition) [5] 6.9%

C[C@@H](C1=C(CCN(C)C)Cc2ccccc21)c1ccccn1
0.633: fold change [6, 21]
8520: cell count [6, 23]
8.1%: nuclear beta-catenin stimulation ([1]; stimulation, at 2 µM)
inactive: nuclear beta-catenin stimulation ([1]; at 10 µM) -0.2% | viability decrease [2] 37.5% | inhibition of viability [3] -11.9% | viability decrease (inhibition) [5] -48.2% | fold change [6, 20] 0.916 | z-score [7] -0.445
active: viability decrease (inhibition) [4] 63.6%
7800: cell count [6, 22]

CCCC(CCC)C(=O)O
inactive: nuclear beta-catenin stimulation ([1]; at 10 µM) -1.5% | viability decrease [2] 4.6% | inhibition of viability [3] 20.8% | viability decrease (inhibition) [4] -4.3% | viability decrease (inhibition) [5] 13.5% | inhibition [8] 13.2% | mean signal [9] 274 | red/green cell ratio (normalised) [10] 1.21 | outcome [11] | viability ([12]; at 0.000305 µM, OCI-C5x cells, with rucaparib 10 µM, 100% = cells with rucaparib alone) 125% | viability ([12]; at 0.000305 µM, OCI-C5x cells, without rucaparib) 105% | viability ([12]; at 0.000305 µM, OCI-P5x cells, with rucaparib 20 µM, 100% = cells with rucaparib alone) 129% | viability ([12]; at 0.000305 µM, OCI-P5x cells, without rucaparib) 126% | viability ([12]; at 0.00122 µM, OCI-C5x cells, with rucaparib 10 µM, 100% = cells with rucaparib alone) 125% | viability ([12]; at 0.00122 µM, OCI-C5x cells, without rucaparib) 128% | viability ([12]; at 0.00122 µM, OCI-P5x cells, with rucaparib 20 µM, 100% = cells with rucaparib alone) 124% | viability ([12]; at 0.00122 µM, OCI-P5x cells, without rucaparib) 121% | viability ([12]; at 0.00488 µM, OCI-C5x cells, with rucaparib 10 µM, 100% = cells with rucaparib alone) 113% | viability ([12]; at 0.00488 µM, OCI-C5x cells, without rucaparib) 115% | viability ([12]; at 0.00488 µM, OCI-P5x cells, with rucaparib 20 µM, 100% = cells with rucaparib alone) 122% | viability ([12]; at 0.00488 µM, OCI-P5x cells, without rucaparib) 127% | viability ([12]; at 0.0195 µM, OCI-C5x cells, with rucaparib 10 µM, 100% = cells with rucaparib alone) 119% | viability ([12]; at 0.0195 µM, OCI-C5x cells, without rucaparib) 117% | viability ([12]; at 0.0195 µM, OCI-P5x cells, with rucaparib 20 µM, 100% = cells with rucaparib alone) 123% | viability ([12]; at 0.0195 µM, OCI-P5x cells, without rucaparib) 123% | viability ([12]; at 0.0781 µM, OCI-C5x cells, with rucaparib 10 µM, 100% = cells with rucaparib alone) 111% | viability ([12]; at 0.0781 µM, OCI-C5x cells, without rucaparib) 118% | viability ([12]; at 0.0781 µM, OCI-P5x cells, with rucaparib 20 µM, 100% = cells with rucaparib alone) 121% | viability ([12]; at 0.0781 µM, OCI-P5x cells, without rucaparib) 124% | viability ([12]; at 0.313 µM, OCI-C5x cells, with rucaparib 10 µM, 100% = cells with rucaparib alone) 116% | viability ([12]; at 0.313 µM, OCI-C5x cells, without rucaparib) 115% | viability ([12]; at 0.313 µM, OCI-P5x cells, with rucaparib 20 µM, 100% = cells with rucaparib alone) 118% | viability ([12]; at 0.313 µM, OCI-P5x cells, without rucaparib) 122% | viability ([12]; at 1.25 µM, OCI-C5x cells, with rucaparib 10 µM, 100% = cells with rucaparib alone) 119% | viability ([12]; at 1.25 µM, OCI-C5x cells, without rucaparib) 112% | viability ([12]; at 1.25 µM, OCI-P5x cells, with rucaparib 20 µM, 100% = cells with rucaparib alone) 112% | viability ([12]; at 1.25 µM, OCI-P5x cells, without rucaparib) 128% | viability ([12]; at 5 µM, OCI-C5x cells, with rucaparib 10 µM, 100% = cells with rucaparib alone) 115% | viability ([12]; at 5 µM, OCI-C5x cells, without rucaparib) 116% | viability ([12]; at 5 µM, OCI-P5x cells, with rucaparib 20 µM, 100% = cells with rucaparib alone) 122% | viability ([12]; at 5 µM, OCI-P5x cells, without rucaparib) 112% | remaining NAD [13] 10 nM | luciferase signal [14] 132 AU | z-score [7] 0.57 and 0.76 and 0.71
0.95: normalised cell number [10, 24]
1.15: normalised cell number [10, 25]
8.9%: nuclear beta-catenin stimulation ([1]; stimulation, at 2 µM)

CC(C)(C)NCC(O)c1ccc(O)c(CO)c1 (stereo unspecified)
1: normalised cell number [10, 25]
1.18: normalised cell number [10, 24]
inactive: survival [15] 26.5 | insulin secretion stimulation [16] 1.1% | viability decrease [2] -1.7% | tube area decrease [17] -7.8% | GLP1 secretion stimulation [18] -1.8% | viability decrease (inhibition) [4] -5.2% | viability decrease (inhibition) [5] -10% | inhibition [8] 0.167% | mean signal [9] 230 | red/green cell ratio (normalised) [10] 0.85 | outcome [11] | z-score [19, 26] 0.679 and -0.995 | remaining NAD [13] 10 nM | luciferase signal [14] 32 AU | z-score [7] 0.105 and 0.825 and 0.82
active: inhibition of viability [3] -1.7%
0.164 and -0.427: z-score [19, 27]

CNCCCN1c2ccccc2CCc2ccccc21
0.183: z-score [19, 27]
1.36: normalised cell number [10, 24]
inactive: survival [15] 2.75 | insulin secretion stimulation [16] 15.8% | viability decrease [2] -17.7% | tube area decrease [17] 12.6% | GLP1 secretion stimulation [18] 5.9% | inhibition of viability [3] 37.5% | viability decrease (inhibition) [5] 33.3% | inhibition [8] 3.76% | mean signal [9] 181 | red/green cell ratio (normalised) [10] 1.1 | outcome [11] | z-score [19, 26] 0.0784 | remaining NAD [13] 10 nM | luciferase signal [14] 80 AU | z-score [7] -0.895 and -0.71
active: viability decrease (inhibition) [4] 104%
1.5: normalised cell number [10, 25]

CC(C)NCC(O)COc1cccc2[nH]ccc12 (stereo unspecified)
0.83: normalised cell number [10, 24]
1.17: normalised cell number [10, 25]
-0.0517 and -0.221: z-score [19, 27]
inactive: survival [15] 5.75 | insulin secretion stimulation [16] 0.3% | viability decrease [2] 17.5% | tube area decrease [17] 0% | GLP1 secretion stimulation [18] 1.4% | inhibition of viability [3] -13.4% | viability decrease (inhibition) [4] -0.7% | viability decrease (inhibition) [5] -7.1% | inhibition [8] 11.4% | mean signal [9] 248 | red/green cell ratio (normalised) [10] 1.41 | outcome [11] | z-score [19, 26] -0.583 and -0.452 | remaining NAD [13] 10 nM | luciferase signal [14] 84 AU

CC(C)CCCC(C)NCCC(C)C (stereo unspecified)
inactive: nuclear beta-catenin stimulation ([1]; at 10 µM) -1.6% | viability decrease [2] -5.2% | inhibition of viability [3] -0.4% | viability decrease (inhibition) [4] -8.8% | viability decrease (inhibition) [5] 1.8%
2.7%: nuclear beta-catenin stimulation ([1]; stimulation, at 2 µM)

CN1C(=O)CC[C@H]1c1cccnc1
5.5%: nuclear beta-catenin stimulation ([1]; stimulation, at 2 µM)
1.23: normalised cell number [10, 25]
inactive: survival [15] 19.8 | nuclear beta-catenin stimulation ([1]; at 10 µM) -1.4% | viability decrease [2] 22.7% | inhibition of viability [3] 12.8% | viability decrease (inhibition) [4] -3% | viability decrease (inhibition) [5] 14.2% | inhibition [8] 7.9% | mean signal [9] 242 | red/green cell ratio (normalised) [10] 1.08 | fold change [6, 20] 1 and 0.929 and 0.864 | outcome [11] | remaining NAD [13] 22 nM | luciferase signal [14] 64 AU | z-score [7] 0.48
1.13: normalised cell number [10, 24]
1.81 and 1.06 and 0.497: fold change [6, 21]
10100 and 8480 and 11900: cell count [6, 23]
10100 and 7880 and 10300: cell count [6, 22]
